# Source: PubChem BioAssay (National Center for Advancing Translational Sciences (NCATS))
# The entries come from a sample that favours hits as a whole.
# VACV mCherry inh: inhibitors of vaccinia virus infection (mCherry reporter signal). 0.63% of 310,000 active. AID 720579. Vaccinia virus mCherry reporter infection, fluorescence. Potency, µM (doses to about 36.5 µM), most hits filed as inhibitors; calls by dose curve; tested in A549 cells; further: nearly all actives have a fitted effect of over 35% in size
# Cycloheximide cs: affects cycloheximide protein synthesis inhibition readout, counter-screen; max response, %; 12% of 300,000 active; cell reporter, cycloheximide protein synthesis inhibition counterscreen; in the data active means max response mostly above about 13%, no sharp cut-off; inactive means mostly below about 14%; further: read at 38.3 µM for the half of the compounds with a filed dose
# Vaccinia Venus: vaccinia inhibition (Venus reporter). 0.46% of 330,000 active. AID 720580. Vaccinia virus Venus reporter expression, fluorescence. Potency, µM (doses to about 36.5 µM), usual class: inhibitors; calls by dose curve; tested in A549 cells; further: nearly all actives have a fitted effect of over 30% in size
# MARV entry inh: inhibitors of Marburg virus binding or cell entry; 1.8% of 300,000 active; Marburg virus pseudotyped entry inhibition, cell reporter; Potency, µM (titrated, usually from 37.8 µM), usual class: inhibitors; AID 540276; calls by dose curve; tested in HEK293 cells
# Shiga inhibitor: blocks Shiga toxin action in Vero cells. Vero cells, Shiga toxin protein synthesis inhibition reporter. 9.2% of 290,000 active. inhibition, % at 38.7 µM; in the data active means inhibition mostly above about 28%, no sharp cut-off; inactive means mostly below about 43%
# Lassa entry inh: inhibitors of Lassa virus binding or cell entry | Lassa virus pseudotype entry inhibition, cell reporter | Potency, µM (highest dose often 37.9 µM), most hits filed as inhibitors | 1.2% of 300,000 active; calls by dose curve; tested in HEK293 cells; further: nearly all actives have a fitted effect of over 50% in size
# Numbers stand for hits; 0 = inactive; ? = inconclusive; - = no result given; [ ] = remark or other dose.
SMILES,VACV mCherry inh,Cycloheximide cs,Vaccinia Venus,MARV entry inh,Shiga inhibitor,Lassa entry inh
CC1CCc2nc(-c3cc4c(ccc5ccccc54)oc3=O)sc2C1 (configuration not stated),0,-,0,-,-,-
O=C(Nc1ncccc1O)c1ccc(OCC2CCCO2)cc1 (configuration not stated),-,35,-,-,52,-
COC(=O)CCc1c(COC(C)=O)[nH]c(C(=O)OCc2ccccc2)c1C,-,0,-,-,0,-
CN(CCOC(=O)c1ccc2c(c1)OCCO2)Cc1ccccc1,0,41,0,0,19,0
Cc1ccc(C(=O)N2CCN(Cc3ccccc3)CC2)cc1S(=O)(=O)N1CCOCC1,0,-,0,0,-,0
CCOC(=O)c1c(C)c(-c2ccccc2)n(CC(=O)NC2CCCCCC2)c1C,0,-,0,?,-,-
N#C/C(=C\c1cccnc1)c1ccccc1[N+](=O)[O-],?,0,0,?,0,0
COc1ccc2[nH]c(C(=O)NCCN3CCCCC3)cc2c1,0[7.34 µM],0,0[7.34 µM],0,0,0
CCOC(=O)c1ccc(N=C2NC(=O)CS2)cc1,-,0,-,0,0,0
CCOC(=O)C1CCN(C(=O)Cn2c(-c3cccs3)cc3cc(Cl)ccc32)CC1,0,-,0,-,-,0
CCc1ccc2nc(N3CCC(C(=O)N4CCC5(CC4)OCCO5)CC3)sc2c1,0,58,0,0,131,0
CCc1ccc(/C=C\C(=O)N2CCc3ccccc3C2)cc1,0,13,0,0,43,0
COc1ccc(OC)c(-c2csc(NC(=O)Cc3ccc(F)cc3)n2)c1,0,0,0,?,0,?
C/C(=C\C(=O)c1ccc(Br)cc1)NCc1ccccc1,-,19,0,0,0,0
COc1ccc(-c2cc(=O)oc3c(C)c(OCC(=O)Nc4cccnc4)ccc23)cc1,-,0,-,-,0,-
O=C(Cc1ccc(O)cc1)NC1CCCCCC1,0,42,0,?,69,0
O=C(O)/C=C\C(=O)Nc1cccc(NC(=O)c2ccccc2)c1,0,22,0,0,0,0
Nc1nc(Nc2ccccc2F)sc1C(=O)c1ccccc1,-,50,-,-,57,-
Cc1cccc(N2CCN(C(=O)c3cnn(-c4ccc(F)cc4F)c3C3CCN(C(=O)OC(C)(C)C)CC3)CC2)c1C,?,-,0,-,-,?
CCN1/C(=C\C=C\C2=[N+](CC)c3ccccc3C2(C)C)C(C)(C)c2ccccc21,-,0,-,0.71µM,0,0.79µM
O=C(c1ccc(Cl)c(S(=O)(=O)N2CCCC2)c1)N1CCN(c2ccccc2F)CC1,0,0,0,0,0,?
CC(C)n1nnnc1-c1ccc(Cl)cc1,0,0,0,0,0,0
Cc1cccnc1NC(=S)Nc1ccc(F)cc1F,0,35,0,0,77,0
Cc1ccc(C(=O)Nc2cccnc2)cc1C,0,-,0,-,-,-
CC(C)N(C(=O)[C@H]1C[C@H](CC(=O)NCc2ccco2)C(=O)N2CCc3c([nH]c4cc(-c5ccco5)ccc34)[C@]12C)C(C)C,0,-,?,0,-,-
SMILES,VACV mCherry inh,Cycloheximide cs,Vaccinia Venus,MARV entry inh,Shiga inhibitor,Lassa entry inh
CC(C)CCn1c(=O)c2ccccc2n2c(CCl)nnc12,0,0,0,?,0,?
O=C(Cc1sc(Nc2ccccc2)nc1-c1ccccc1)NCc1ccccn1,0,39,0,0,53,-
CCOc1cc(/C=N/NC(=O)CSc2cccc3cccnc23)ccc1O,?,0,0,0,0,?
CCOC(=O)c1cccc(NC(=O)c2ccc(N(C)C)cc2)c1,0,68,0,?,108,?
O=C1[C@@H]2Cc3c([nH]c4ccccc34)C(c3ccccc3)N2C(=O)CN1C1CCN(Cc2ccccc2)CC1 (some centres not stated),?,0,?,?,0,?
Cc1cc(NC(=O)CSc2nnc(-c3cccc(Cl)c3)o2)no1,?,0,?,0,0,0
O=C(CCc1ccccc1)NC1(Cc2ccccc2)CCN(CCc2cccs2)C1=O (configuration not stated),0,-,0,0,-,-
Clc1ccc(Cc2nc(-c3cccnc3)no2)cc1,-,17,-,0,0,0
CCn1c(SCC(N)=O)nnc1-c1ccco1,0,0,0,0,0,0
COc1ccc(/C=N/Nc2nc(N)cc(Cl)n2)cc1OC,-,21,-,?,0,0
COc1ccc(CNC(=O)/C=C\c2ccc3[nH]cc(CCN(C)C)c3c2)cc1,-,-,-,35µM,-,-
Cc1ccc2nc(-c3ccc(NC(=O)CCS(=O)(=O)c4ccccc4)cc3)sc2c1,0,47,0,?,65,1.8µM
C[C@H]1CN([C@@H](C)CO)C(=O)CCCn2nncc2CO[C@H]1CN(C)S(=O)(=O)c1ccc(-n2cccn2)cc1,0,-,0,-,-,-
CSc1ccc(NC(=O)NCCN2CCc3ccccc3C2)cc1,-,16.2,-,?,0,0
CC(C)=CCC/C(C)=C/CNC(=O)C[C@H]1C[C@H](C(=O)N(C(C)C)C(C)C)[C@@]2(C)c3[nH]c4cc(-c5ccco5)ccc4c3CCN2C1=O,10µM,-,?,-,-,-
CCNc1nc(SCC(=O)Nc2ccc(Cl)c(Cl)c2)nc(N(C)C)n1,-,0,-,-,0,-
COc1ccc(S(=O)(=O)NCC(c2ccc3c(c2)OCO3)N2CCOCC2)cc1C (configuration not stated),0,-,0,0,-,?
CN(C)c1ccc(/C(=N\O)c2ccccc2)cc1,-,34.6,-,0,83.1,0
CCc1cc(C(=O)Nc2ccccc2)cs1,-,41,-,0,106,?
CN(C)c1ccc(NC(=S)NC(=O)/C=C/c2ccc(Cl)cc2)cc1,0,53,0,?,105,0
Cc1cn(C2OC(COC(=O)c3ccccc3)C(OC(=O)c3ccccc3)C2OC(=O)c2ccccc2)c(=O)[nH]c1=O (configuration not stated),?,0,0,?,0,?
COC(=O)c1cccc(COC(=O)CNC(=O)c2ccco2)c1,-,0,-,0,0,0
CCOC1=C2[C@H](c3cccs3)N(S(=O)(=O)c3ccc(C)cc3)C[C@H]2n2c(=O)n(-c3ccccc3)c(=O)n2C1,0,-,0,-,-,-
O=C(O)c1ccc(NC(=O)c2cn(-c3ccccc3)nc2-c2ccc(Br)cc2)cc1,0[7.34 µM],0,0,0,0,0
Cc1ccc(C(=O)OCC(=O)N2CCC(c3ccccc3)=N2)cc1,0,-,0,0,-,0
SMILES,VACV mCherry inh,Cycloheximide cs,Vaccinia Venus,MARV entry inh,Shiga inhibitor,Lassa entry inh
CC(C)c1ccc(NC(=O)NCc2cccnc2)cc1,0,12,0,0,0,0
CC(=O)Nc1nc(C)cs1,0,0,0,0,0,0
O=C(c1c[nH]c(C(=O)C(Cl)(Cl)Cl)c1)c1ccccc1Br,0,0,0,0,0,0
O=Nc1ccc(NOC(=O)c2ccc(Br)cc2)cc1,-,0,-,0,0,-
COc1cccc(NC(=O)CNCc2ccccc2)c1,-,28.5,-,-,62.3,-
CN(C)c1ccc(/C=N/NC(=O)c2ccc(Cl)cc2)cc1,?,0,0,0,18.2,0
O=C(CNC(=O)c1ccco1)Nc1ccc(F)cc1,0,0,0,0,0,?
O=C(CSc1ccccc1)N1CCC2(CC1)OCCO2,-,36,-,0,54,0
N#CCCN(CCC#N)C(=S)NC1CC2C=CC1C2 (configuration not stated),-,0,-,-,0,-
CNc1ncc(C(=O)c2ccc(Br)cc2)s1,0,44,0,?,81,?
